Screening data from PubChem.
Compounds with a hit are over-represented: about 11% of the library has one in this group of screens.
Pf growth 96h – P. falciparum growth inhibition at 96 hours; P. falciparum luciferase reporter growth, 96 h; Potency, µM (titrated, usually from 28.7 µM), for the others: at the top dose activity change, negative = inhibition, hits mostly inhibitors; hit rate 6.9% among 320,000; AID 504834; note: % is set by controls: 0 for no effect and ±100 for the full control effect
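96 h incubation, 37 C, 5% CO2, of luciferase-reporter P. falciparum-infected RBCs (2% hematocrit, 0.05% parasitemia final) with test compounds; endpoint luminescence.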
Pf growth 48h – inhibits P. falciparum growth in the first generation, 48 h | P. falciparum luciferase growth in erythrocytes, 48 h | Potency, µM (highest dose often 28.7 µM), for inactives: top-dose activity change, negative = inhibition, actives largely listed as inhibitors | hit rate 5.9% among 310,000 | AID 504832; note: % is set by controls: 0 for no effect and ±100 for the full control effect
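Read-out is firefly luciferase luminescence from an integrated reporter in P. falciparum, so falling signal marks reduced parasite growth. Infected erythrocytes were at 2% hematocrit and 0.1% parasitemia (final) in Albumax-supplemented RPMI 1640.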
VACV mCherry inh – inhibitors of vaccinia virus infection (mCherry reporter signal); Vaccinia virus mCherry reporter infection, fluorescence; Potency, µM (top dose mostly 36.5 µM), without a hit: at the top dose activity change, negative = inhibition, actives largely listed as inhibitors; hit rate 0.63% among 310,000; AID 720579; calls by dose curve; tested in A549 cells; note: % is set by controls: 0 for no effect and ±100 for the full control effect; nearly all actives have a fitted effect of over 35% in size
Vaccinia Venus – inhibitors of vaccinia virus (Venus reporter); Vaccinia virus Venus reporter expression, fluorescence; Potency, µM (series often up to 36.5 µM), without a hit: at the top dose activity change, negative = inhibition, hits mostly inhibitors; hit rate 0.46% among 330,000; calls by dose curve; tested in A549 cells; note: % is set by controls: 0 for no effect and ±100 for the full control effect; nearly all actives have a fitted effect of over 30% in size
HCV inhibitor – inhibitors of hepatitis C virus infection; Huh7.5.1 HCVcc-Cre infection, luciferase reporter, 44 h; Potency, µM (series often up to 41.8 µM), inactives show top-dose activity change, negative = inhibition, most hits filed as inhibitors; hit rate 3.4% among 340,000; AID 651820; note: % is set by controls: 0 for no effect and ±100 for the full control effect
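Cells (1,000/well) were plated 4 h before compound, then infected with HCVcc-Cre virus (~0.5 moi). After 44 h further culture, infection was read as luciferase luminescence following a 15 min substrate incubation at room temperature.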
NS1 inh – influenza NS1 inhibition. Potency, µM (highest dose often 46.1 µM), for the others: at the top dose activity, positive = more growth. hit rate 0.4% among 270,000; calls by dose curve; note: actives are rising curves; nearly all actives have a fitted effect of over 50% in size
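Compounds were scored for reversing the slow growth caused by influenza A NS1 in S. cerevisiae, measured by optical density at 600 nm. Assay medium contained 2% galactose at pH 6.0; NS1-free yeast of the same strain were the positive control.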
Starred values were filed as active, the others as inactive; i = inactive; ? = inconclusive; nt = no result shown. Unless noted, calls come from the whole dose curve; as a rule, active = well fitted inhibition curve with a large enough effect; inconclusive = small, poorly fitted or top-dose-only effect, or another doubt; inactive = no such curve, though single readings can be large or run the other way. Potency is the fitted concentration of half-maximal effect.

SMILES	Pf growth 96h	Pf growth 48h	VACV mCherry inh	Vaccinia Venus	HCV inhibitor	NS1 inh
CCn1cnc2c1c(=O)n(CC(=O)Nc1ccc(C(N)=O)cc1)c(=O)n2Cc1ccccc1	13µM*	?	nt	nt	16%	-2%
CC(=O)c1c(C)[nH]c(C(=O)OCC(=O)NCCc2ccc(Cl)cc2)c1C	?	nt	nt	-15%	11µM*	5%
COc1ccc(Cc2nnc(NC(=O)CS(=O)(=O)c3ccc(C)cc3)s2)cc1OC	-18%	-27%	-15%	-9%	14%	-6%
Cc1cc(N2CCOCC2)nc(N2CCOCC2)n1	?	0%	i	-6%	-5%	-58%
Cc1ccc(S(=O)(=O)NCC2CCC(C(=O)NCc3cccs3)CC2)cc1 (stereo not given)	10µM*	-1%	nt	nt	-3%	nt
Cn1c(=O)c2c(nc(CN3CCN(c4ccccc4)CC3)n2Cc2ccccc2Cl)n(C)c1=O	?	6.6µM*	nt	nt	-3%	?
COc1ccc(C)cc1S(=O)(=O)N(CC(=O)Nc1cccc([N+](=O)[O-])c1)c1ccc(C)c(C)c1	17%	13µM*	-3%	-10%	6%	6%
COc1ccc(CNc2cc(C)nc3ccc(OC)cc23)cc1	-21%	?	-23%	-11%	14µM*	17%
Cc1ccc(S(=O)(=O)N2CCCCC2)cc1NC(=O)COc1ccccc1	nt	nt	-23%	5%	?	nt
CCCCC(=O)NC(c1ccccc1Cl)c1ccc2cccnc2c1O (stereo not given)	120%	2.3µM*	nt	nt	2.2µM*	-71%
O=C(Nc1ccc(N2CCCCC2)c(Cl)c1)c1ccc(N2CCOCC2)c([N+](=O)[O-])c1	?	5.2µM*	-19%	?	?	14%
Cc1ccc(S(=O)(=O)NCC(=O)N2CCc3ccccc3C2)cc1	?	?	i	9%	12%	7%
O=C(/C=C/c1ccco1)NC(=S)Nc1ccccc1N1CCCC1	43%	2.6µM*	nt	nt	-23%	2%
CCN(CC)Cc1c(O)ccc2c(-c3ccccc3)cc(=O)oc12	8%	?	nt	nt	5%	-1%
Cc1cc(Cl)ccc1NC(=O)COC(=O)c1cc([N+](=O)[O-])ccc1N1CCOCC1	-3%	?	i	-17%	2.5µM*	nt
O=S(=O)(c1ccc(SCc2ccc(Br)cc2)nc1)N1CCCCC1	-3%	?	-14%	-14%	17%	nt
CC(C)C[C@@H](COc1ccccc1)N1CCN(CCc2ccccc2)CCC1=O	?	-10%	-3%	-7%	8%	7%
CCOC(=O)c1noc2ncn(CC(=O)Nc3cccc(Cl)c3)c(=O)c12	nt	nt	2%	7%	nt	nt
O=C(Nc1ccc(S(=O)(=O)N2CCOCC2)cc1)c1ccco1	52%	-4%	i	-9%	-1%	-3%
CCc1nnc(NC(=O)CN2CCN(Cc3ccc(C)cc3)CC2)s1	9.3µM*	-12%	nt	nt	5%	8%
CCN(CC(=O)NCc1cccs1)C(=O)c1ccc([N+](=O)[O-])o1	?	?	-17%	-26%	-15%	nt
CC(C)CC(=O)NC(Nc1ccccc1F)C(Cl)(Cl)Cl (stereo not given)	10µM*	-5%	-4%	-11%	19%	-21%
NC(=O)c1ccc([N+](=O)[O-])cc1Cl	11µM*	?	-18%	-3%	nt	nt
CC1CCN(C(=O)Cn2c(=O)n(Cc3ccc4c(c3)OCO4)c(=O)c3ccccc32)CC1	12%	-25%	nt	-28%	-3%	-8%
Cc1c(Cl)cccc1NC(=O)c1cc(-c2ccccc2O)n[nH]1	?	nt	nt	?	?	-6%
SMILES	Pf growth 96h	Pf growth 48h	VACV mCherry inh	Vaccinia Venus	HCV inhibitor	NS1 inh
O=C(CN1CCN(c2ccccn2)CC1)Nc1ccc(OCc2ccccc2)cc1	?	-18%	i	11%	-15%	-105%
CCOC(=O)N1CCN(C(=O)c2ccc3nc(N4CCCCC4)sc3c2)CC1	10µM*	-3%	nt	-17%	-10%	-6%
O=C(NN=C1CCCC1)c1cc(O)cc(O)c1	?	19%	nt	nt	19%	6%
O=C(CSc1nnc(Cc2ccccc2)n1-c1ccccc1)NNC(=O)Cc1ccccc1	6%	-3%	nt	nt	5%	-1%
C=C(C)COc1ccc2c(C)c(CCC(=O)NC3CC3)c(=O)oc2c1	10µM*	10µM*	nt	nt	?	-31%
CCOC(=O)c1c(-c2cccs2)csc1NC(=O)CN(CC)CC	?	?	nt	nt	11µM*	-66%
Cc1cccc(NC(=O)c2cc([N+](=O)[O-])ccc2NC2CCCCC2)c1	?	8.3µM*	?	-10%	0%	-2%
CC(C)CC(=O)Nc1nnc(S(=O)(=O)N2c3ccccc3CC2C)s1 (stereo not given)	9.3µM*	53%	-3%	-8%	2%	-2%
N/C(=N\c1nc2ccccc2o1)NC(=O)c1cccc(Br)c1	58%	40%	i	2%	-1%	-3%
CC(=O)Nc1cccc(NC(=O)c2cccc(S(=O)(=O)N3CCN(Cc4ccccc4)CC3)c2)c1	10µM*	10µM*	-18%	-13%	?	nt
COc1ccc(CCNC(=O)CCCCCNc2nc(=S)[nH]c3ccccc23)cc1OC	10µM*	?	?	-22%	11µM*	-1%
COc1ccc(N2CCCn3c2nc2c3c(=O)n(Cc3ccc(C)cc3)c(=O)n2C)c(OC)c1	0%	9.3µM*	1%	-12%	?	nt
COc1cc2c(cc1NC(=O)/C=C/c1ccc([N+](=O)[O-])cc1)oc1ccccc12	29%	31%	8%	3%	-28%	-7%
CC(=O)N(c1ccc(N(C(C)=O)S(=O)(=O)c2ccccc2)cc1)S(=O)(=O)c1ccccc1	17%	19%	i	-24%	9%	-9%
Cc1cccc(C)c1NC(=O)COc1ccc2c(C)c(Cc3ccccc3)c(=O)oc2c1C	20%	-27%	nt	nt	-8%	-3%
CCCNC(=O)c1cccc(S(=O)(=O)N2CC3(C)CC2CC(C)(C)C3)c1 (stereo not given)	13µM*	?	6%	-7%	-11%	nt
Cc1cc(C)cc(N2C(N)=NC(N)=NC2c2cccc(Cl)c2)c1 (stereo not given)	5%	1.2µM*	-27%	-18%	-9%	2%
O=C(NCCC(=O)N(CCc1ccccc1)Cc1ccccc1)c1ccc(Br)cc1	13µM*	?	i	-12%	5%	nt
CC(C)(C)NC(=O)[C@H]1CN(Cc2cccnc2)CCN1C[C@@H](O)C[C@@H](Cc1ccccc1)C(=O)N[C@H]1c2ccccc2C[C@H]1O	-17%	11µM*	nt	nt	nt	nt
CC1(C)C(=O)N(CCN2CCC(C(=O)c3ccc(F)cc3)CC2)c2ccccc21	?	15µM*	i	-16%	?	-13%
N#Cc1cccc(NC(=O)Cn2c3[n+](c4ccc(C(F)(F)F)cc42)CCCCC3)c1	0.83µM*	5.2µM*	i	2%	4%	3%
Cc1cc(C)c(-c2cc(C)nc3ncnn23)c(C)c1	42%	12%	2%	-3%	7%	nt
